Measured values taken from PubChem BioAssay (NCATS).
Records with an inconclusive call do not appear. Entries that show only a call come without a potency. Calls of active or inactive are those of the source. Calls follow the shape of the dose curve; as a rule, active = well fitted curve in the direction sought with a large enough effect; inconclusive = small, poorly fitted or top-dose-only effect, or another doubt; inactive = no such curve, though single readings can be large; an effect the other way counts as inactive or inconclusive.

target: Tyrosyl-DNA phosphodiesterase 1 (Homo sapiens) (UniProt Q9NUW8); experiment: Confirmation Assay for Inhibitors of Tyrosyl-DNA Phosphodiesterase (TDP1) (AID 489007); conditions: recombinant human TDP1 enzymatic activity, dose-response; also: potency is read from the fitted curve at half-maximal effect; nearly all actives have a fitted effect of over 40% in size
Sequence (Q9NUW8 whole entry, looked up): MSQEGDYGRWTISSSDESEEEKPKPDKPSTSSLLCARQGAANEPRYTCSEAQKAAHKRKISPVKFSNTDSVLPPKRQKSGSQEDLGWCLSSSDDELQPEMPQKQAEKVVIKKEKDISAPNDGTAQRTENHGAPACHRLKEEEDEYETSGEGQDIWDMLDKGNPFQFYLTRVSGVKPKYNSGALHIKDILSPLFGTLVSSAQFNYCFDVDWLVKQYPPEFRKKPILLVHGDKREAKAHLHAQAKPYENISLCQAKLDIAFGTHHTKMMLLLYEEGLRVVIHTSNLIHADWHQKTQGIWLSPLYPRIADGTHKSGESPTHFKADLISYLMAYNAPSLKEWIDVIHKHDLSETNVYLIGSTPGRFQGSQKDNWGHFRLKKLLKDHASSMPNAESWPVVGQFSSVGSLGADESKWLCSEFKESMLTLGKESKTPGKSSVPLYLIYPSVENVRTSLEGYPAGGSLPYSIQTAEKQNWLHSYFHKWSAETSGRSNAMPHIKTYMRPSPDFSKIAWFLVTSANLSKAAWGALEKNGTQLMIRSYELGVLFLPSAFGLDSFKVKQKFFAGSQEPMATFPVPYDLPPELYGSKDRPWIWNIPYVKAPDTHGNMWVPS
Method in brief: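 AlphaScreen read-out: streptavidin donor and anti-FITC acceptor beads (10 ug/ml) bind intact substrate, so Tdp1 removal of tyrosine-FITC lowers signal. Enzyme 1 nM, substrate 15 nM, 5 min reaction at room temperature after 15 min compound preincubation.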

| SMILES | Potency |
| --- | --- |
| CC1=C(CCC(=O)O)c2cc3nc(cc4[nH]c(cc5[nH]c(cc1n2)c(C)c5C(C)O)c(C)c4C(C)O)C(C)=C3CCC(=O)O (configuration not stated) | 6.31 µM (active) |
| Cc1cc(O)c(C=O)c2c1C(=O)Oc1c(C)c(O)c3c(c1O2)C(O)OC3=O (configuration not stated) | 5.62 µM (active) |
| COc1c(O)cc(O)cc1O | 8.91 µM (active) |
| Cc1cc(O)c(C=O)c2c1C(=O)Oc1c(COC(=O)/C=C/C(=O)O)c(O)c(C(=O)O)c(C)c1O2 | 3.16 µM (active) |

target: ATP-dependent 6-phosphofructokinase (Trypanosoma brucei brucei) (UniProt O15648); experiment: qHTS Assay to Find Inhibitors of T. brucei phosphofructokinase: hit validation (AID 492961);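 also: luminescence reports ADP formed as PFK phosphorylates fructose-6-phosphate with ATP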; conditions: T. brucei PFK, ADP-Glo luminescence; series mostly up to 24.3 µM
Sequence (O15648 whole entry, looked up): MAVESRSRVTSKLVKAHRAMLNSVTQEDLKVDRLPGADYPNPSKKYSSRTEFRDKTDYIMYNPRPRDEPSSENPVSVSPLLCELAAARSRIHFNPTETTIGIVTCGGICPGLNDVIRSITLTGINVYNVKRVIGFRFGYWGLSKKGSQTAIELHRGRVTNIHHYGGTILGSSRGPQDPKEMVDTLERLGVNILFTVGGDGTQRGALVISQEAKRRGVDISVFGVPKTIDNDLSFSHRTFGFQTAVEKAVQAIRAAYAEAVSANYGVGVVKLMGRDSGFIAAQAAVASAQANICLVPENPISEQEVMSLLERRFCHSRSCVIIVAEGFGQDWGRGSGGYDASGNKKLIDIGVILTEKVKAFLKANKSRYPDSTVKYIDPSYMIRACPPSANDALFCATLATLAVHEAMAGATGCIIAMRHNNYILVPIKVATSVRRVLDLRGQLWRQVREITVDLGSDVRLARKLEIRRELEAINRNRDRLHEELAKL
Method in brief: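 Inhibition of parasite PFK is measured as reduced ADP formation, quantified via luciferase after ATP depletion. Assay used 0.1 mM ATP, 0.5 mM F6P, 1.25 nM enzyme, 45 min incubation.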

| SMILES | outcome |
| --- | --- |
| CN(C)CCCOC1C(C(O)CO)OC2OC(C)(C)O[C@@H]21 (some centres not stated) | inactive |
| CCC(C)C(=O)OC1CCC=C2C=CC(C)C(CCC3CC(O)CC(=O)O3)[C@@H]21 (some centres not stated) | inactive |
| CC(=O)OC1CCC2C3CCc4cc(O)ccc4C3CCC12C (configuration not stated) | inactive |
| CC[C@@]12CCCN3CCc4c(n(c5ccccc45)[C@](O)(C(=O)OC)C1)C32 (some centres not stated) | inactive |
| NC(C(=O)O)[C@@H]1CC(Cl)=NO1 (some centres not stated) | inactive |
| CN1CC(=O)N=C1N | inactive |
| OCC1OC([S-])[C@H](O)C(O)C1O.[Au+] (some centres not stated) | inactive |
| CC(C)C1CCC(C(=O)NC(Cc2ccccc2)C(=O)O)CC1 (configuration not stated) | inactive |
| CCC(CCC(C)C1CCC2C3CC=C4CC(O)CC[C@@]4(C)C3CC[C@@]12C)C(C)C (some centres not stated) | inactive |
| C[C@]12CCC(=O)C=C1CCC1C2C(=O)C[C@]2(C)C1CC[C@]2(O)C(=O)CO (some centres not stated) | inactive |
| OCC1O[C@H](OC2C(CO)O[C@@](O)(CO)C2O)C(O)C(O)C1O (some centres not stated) | inactive |
| CC1(C)OC2CO[C@]3(COS(N)(=O)=O)OC(C)(C)OC3C2O1 (some centres not stated) | inactive |
| CC1(C)OC2CC(=O)OC[C@@]23C1CC(=O)[C@]1(C)C3CC[C@@]2(C)C(c3ccoc3)OC(=O)C3O[C@@]321 (some centres not stated) | inactive |
